The panel holds about 79,000 compounds, 15% with a hit somewhere; the sample as a whole holds those more often. The source made the active and inactive calls. No stated cut-off is given here; in the data, active means growth inhibition above about 70%; inactive means the rest. Where a SMILES comes first, the peptide text is derived from it. [ ]: non-standard residue; d: D form. The star is where a group is joined. Nle = CCCC[CH](N)C(=O)O; Cbz = O=C(OCc1ccccc1)*
Assays:
[1] = NCI Yeast Anticancer Drug Screen. Data for the rad50 strain (AID 155);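 further: 0% = growth of vehicle-only cultures of the same strain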; conditions: S. cerevisiae rad50 strain growth inhibition; at 50.0 µM; hits give high values
Method in brief: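 Vehicle-treated cultures provide the reference for the growth inhibition reported for compound-exposed, repair-deficient yeast.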

[2] = NCI Yeast Anticancer Drug Screen. Data for the mec2-1 strain (AID 157); conditions: S. cerevisiae mec2-1 strain, at 50.0 µM, hits give high values
Method in brief: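 Test agents were screened against the mec2-1 yeast strain, with defined DNA repair or cell cycle alteration. Growth was scored as inhibition against vehicle-only controls.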

[3] = NCI Yeast Anticancer Drug Screen. Data for the sgs1 mgt1 strain (AID 161);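 further: 0% = growth of cultures given vehicle only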; conditions: S. cerevisiae sgs1 mgt1 strain, at 50.0 µM, hits give high values
Method in brief: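 Test agents were incubated with a DNA-repair-mutant yeast strain. Growth was then read and compared against vehicle-treated controls.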

[4] = NCI Yeast Anticancer Drug Screen. Data for the cln2 rad14 strain (AID 165);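 further: 0% = growth equal to vehicle treated cultures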; conditions: S. cerevisiae cln2 rad14 strain, at 50.0 µM, hits give high values
Method in brief: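 Growth of compound-exposed yeast (cln2 rad14 genotype) measured and expressed as inhibition relative to vehicle.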

[5] = NCI Yeast Anticancer Drug Screen. Data for the bub3 strain (AID 167); conditions: S. cerevisiae bub3 mutant strain, at 50.0 µM, hits give high values
Method in brief: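 Mutant yeast screening strain plus compound; vehicle-treated cultures serve as the 0% inhibition reference.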

[6] = NCI Yeast Anticancer Drug Screen. Data for the mlh1 rad18 strain (AID 175); conditions: S. cerevisiae mlh1 rad18 strain growth inhibition; at 50.0 µM; hits give high values
Method in brief: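 In this whole-cell yeast screen, a strain with altered DNA damage repair is challenged with compound, and its growth is measured against matched vehicle-treated controls.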

Measured: growth inhibition

CC(C)(C)NC(=O)Oc1ccc(-c2ccccc2)cc1Cl
active: [1] 98.8% | [2] 99.5% | [3] 99.2% | [4] 98.3% | [5] 99.3% | [6] 99.3%

O=C(c1ccccc1)C(c1ccccc1)N(CCO)CCO (stereo unspecified)
inactive: [1] -9.8% | [2] -17.4% | [3] -2.85% | [4] -13.4% | [5] 20.6% | [6] -17.3%

O=C(O)CCC1(c2ccccc2)NC(=O)NC1=O (stereo unspecified)
inactive: [1] -39.1% | [2] -2.85% | [3] -18.4% | [4] -37% | [5] -1.1% | [6] -6.75%

Cn1ccnc1CCc1c(Cl)cccc1Cl
inactive: [1] -19.9% | [2] -21.4% | [3] -47.1% | [4] 9.4% | [5] -16.2% | [6] -22.9%

O=c1cc(CSc2ncnc3nc[nH]c23)occ1O
inactive: [1] -11.3% | [2] -4.4% | [3] -2.1% | [4] 2.55% | [5] 11.8% | [6] 4.2%

COc1cc(CNc2nc3ccccc3n2Cc2ccccc2)cc(CN2CCOCC2)c1O
inactive: [1] -4.4% | [2] 15.7% | [3] 3.7% | [4] 33.3% | [5] 9.55% | [6] 7.55%

Cn1c(=O)c2c3ccccc3c(C(=O)c3ccccc3)n2c2ccccc21
inactive: [1] 38.4% | [2] 4.1% | [3] 27.4% | [4] 25.9% | [5] -1.25% | [6] 34.4%

CCNC(=O)N(Cc1ccccc1)Cc1ccccc1
inactive: [1] 7.55% | [2] 8.65% | [3] 6.05% | [4] 13.3% | [5] 23.5% | [6] -20.6%

Cn1c(=O)c2c(ncn2CCNC(c2ccccc2)c2cccc(Cl)c2)n(C)c1=O (stereo unspecified)
inactive: [1] 6% | [2] -8.05% | [3] 4.35% | [4] -8.3% | [5] 0.8% | [6] 12.8%

CCCCOC(=O)C1C=C(N)CCC1 (stereo unspecified)
inactive: [1] 12.8% | [2] 6.8% | [3] -3.35% | [4] -32.6% | [5] -9.05% | [6] -16.4%

O=C1/C(=C/c2ccccc2)SC(=S)N1C1OC(CO)C(O)C(O)C1O (stereo unspecified)
inactive: [1] 3.45% | [2] 11.8% | [3] -8.4% | [4] 8.95% | [5] -3.95% | [6] 6.9%

CCCCCCCCCCCCCCCCOc1ccc(S(=O)(=O)NC(C)(C)C)cc1[N+](=O)[O-]
inactive: [1] 8.7% | [2] -17.4% | [3] 7.85% | [4] -1.6% | [5] 20.6% | [6] 18.9%

CC(OC(C)C(N)=O)C(N)=O (stereo unspecified)
inactive: [1] -0.05% | [2] 0.55% | [3] -5.8% | [4] -3.05% | [5] 4.9% | [6] -1.15%

O=C(O)CS(=O)(=O)c1nc2ccccc2[nH]1
inactive: [1] -27.3% | [2] 20.6% | [3] -7.75% | [4] -57.6% | [5] 10.8% | [6] -14.8%

c1ccc2[nH]c3c(N=NC4=NCCN4)c4ccccc4c-3nc2c1
inactive: [1] -10.5% | [2] -56.2% | [3] 10.1% | [4] -5.85% | [5] -15.3% | [6] 12.8%

CCCCCCCCCCCCCCCCCC(=O)Oc1ccc(OCc2ccccc2)cc1
inactive: [1] -13.5% | [2] -25.6% | [3] -11.4% | [4] 16.2% | [5] -11.4% | [6] -16.6%

O=C(C(=Cn1c(=O)cc[nH]c1=S)C(=O)c1ccccc1)c1ccccc1
inactive: [1] -14.7% | [2] -19.4% | [3] -27.6% | [4] 2.95% | [5] -15.6% | [6] -9.7%

O=[N+]([O-])/C(C(Cl)=C(Cl)Cl)=C(/Cl)Sc1ccccc1
active: [1] 91.8% | [2] 92.1% | [3] 85.7% | [4] 89.8% | [5] 89.1% | [6] 91.4%

COc1cccc(C(C#N)c2cnc3ccccc3n2)c1 (stereo unspecified)
inactive: [1] 27.4% | [2] 14.6% | [3] 10.1% | [4] 33.2% | [5] 37.1% | [6] 27.4%

COc1ccccc1NC(=O)CC(=O)n1nc(-c2ccccc2)c(N=Nc2ccccc2[N+](=O)[O-])c1-c1ccccc1
inactive: [1] -0.4% | [2] -15.5% | [3] 27.9% | [4] 0.5% | [5] 25.3% | [6] 15.5%

C/C=C/Cc1ccc(O)cc1
inactive: [1] 4.9% | [2] -6% | [3] -1% | [4] -25.4% | [5] -1.4% | [6] -1.05%

CCCCC(NC(=O)C(Cc1ccccc1)NC(=O)OCc1ccccc1)C(=O)O (stereo not drawn) (Cbz-Phe-[Nle]-OH; configuration not given here)
inactive: [1] 5.9% | [2] -1.2% | [3] -4.3% | [4] -31.8% | [5] -3.2% | [6] 9.05%

Cn1cnc(N)c1C(N)=S
inactive: [1] 4.65% | [2] 7.5% | [3] -8.6% | [4] -8.55% | [5] 7.9% | [6] 1.1%

N#CC(C#N)CN(C1=NCCO1)c1cccc2c1CCCC2
inactive: [1] -16.6% | [2] 8.4% | [3] -3.6% | [4] -24.6% | [5] -12.4% | [6] 14.3%

CC(C)Oc1ccc(C(N)=S)c2ccccc12
inactive: [1] -0.55% | [2] 4.75% | [3] -0.85% | [4] -29.1% | [5] -1% | [6] 14.1%

CCCCOC(=O)C(N)Cc1ccccc1 (stereo unspecified)
inactive: [1] -20.4% | [2] -2.3% | [3] -5.65% | [4] -44.5% | [5] 23.6% | [6] -22.2%

O=CCC1CCCCC1
inactive: [1] -4.8% | [2] -2.2% | [3] -13.1% | [4] 16.9% | [5] 22.1% | [6] 6.25%

OC1(C#Cc2ccccc2)c2ccccc2C(O)(C#Cc2ccccc2)c2ccccc21 (stereo unspecified)
inactive: [1] 9.95% | [2] -11.8% | [3] 1.6% | [4] 14.1% | [5] -10.3% | [6] 10.1%

O=S(CC(O)(c1ccccc1)c1ccccc1)c1ccccc1 (stereo unspecified)
inactive: [1] 6.55% | [2] 14.4% | [3] 18% | [4] 36.2% | [5] 30.9% | [6] 23.5%

CCN(CC)CCOB(c1cccc2ccccc12)c1cccc2ccccc12
inactive: [1] 39.6% | [2] 24.4% | [3] 17.1% | [4] 26.8% | [5] -3.4% | [6] 43.8%

NC(=O)/N=C/c1c(O)c2ccccc2oc1=O
inactive: [1] 9.6% | [2] -0.8% | [3] -11.6% | [4] -3.35% | [5] -42% | [6] -3.1%

ONc1ncnc2nc[nH]c12
inactive: [1] -8.65% | [2] 5.4% | [3] 3.8% | [4] -1.65% | [5] -2.45% | [6] -11.3%

CC1CN(c2ccc(Cl)cc2)CC(C)(C)OC(=O)O1 (stereo unspecified)
inactive: [1] -12.2% | [2] -16.1% | [3] -10.6% | [4] 0.2% | [5] 5.45% | [6] -2.5%

Cc1ccc2ccccc2c1CSc1nc(N)nc2c1ncn2CC(C)C
inactive: [1] 37% | [2] 23.6% | [3] 30.7% | [4] 25.6% | [5] 12.9% | [6] 46.5%

CCCCOc1cc2c(cc1C(C)c1ccccc1)OCO2 (stereo unspecified)
inactive: [1] -0.35% | [2] -3.95% | [3] -4.05% | [4] 2.8% | [5] 15.8% | [6] 14.8%

COc1nc2[nH]ccc2c(=O)[nH]1
inactive: [1] -23.8% | [2] -25.2% | [3] -31.8% | [4] 3.15% | [5] -11.3% | [6] -11.1%

CC(C)(C)c1ccc(OC(=S)Nc2ccccc2)cc1
inactive: [1] -32.8% | [2] -6.25% | [3] -17.4% | [4] -17.2% | [5] -13.6% | [6] 2.5%

NC(=O)CNCC1Cc2ccccc21 (stereo unspecified)
inactive: [1] 21.8% | [2] 6.85% | [3] 0.1% | [4] -16.4% | [5] 4.6% | [6] 7.45%

O=C(CC/C=C(/CS(=O)(=O)c1ccccc1)S(=O)(=O)c1ccccc1)c1ccccc1
inactive: [1] 20.3% | [2] -15.1% | [3] -5.75% | [4] -24.1% | [5] -6.15% | [6] 13.4%

Cc1ccc(CC2CC(=O)c3ccccc3C2=O)cc1 (stereo unspecified)
inactive: [1] -7.6% | [2] 2.95% | [3] -4.55% | [4] -13.9% | [5] 3.65% | [6] -16.4%

NC1=NC2(COC(c3ccccc3)(c3ccccc3)c3ccccc3)OC(COC(c3ccccc3)(c3ccccc3)c3ccccc3)C(O)C2O1 (stereo unspecified)
inactive: [1] 28.4% | [2] -5.4% | [3] 30.6% | [4] 5.25% | [5] 34.4% | [6] 13.4%
